# Unmarked numbers belong to inactive results. Inconclusive results are not listed. A call without a number means that no potency is given here. Calls of active or inactive are those of the source. The call rests on the fitted dose curve; in most records, active means well fitted curve in the direction sought with a large enough effect in the repeat runs; inconclusive means weak or mixed curves; inactive means no such curve, though single readings can be large; an effect the other way counts as inactive or inconclusive.
# Experiments:
# [1] = qHTS RealTime-Glo MT Cell Viability Assay in HepG2 cells - 8 hour (AID 1224873); further: nearly all actives have a fitted effect of over 55% in size
# Summary of the method: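 Real-time viability: cells seeded at 600 per well together with NanoLuc and cell-permeant prosubstrate, compounds added after 5 h incubation. Luminescence tracked at 0, 8, 16, 24, 32 and 40 h of exposure.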
# [2] = qHTS RealTime-Glo MT Cell Viability Assay in HEK293 cells - 40 hour (AID 1224874); conditions: RealTime-Glo luminescence; max response: hits give low values; further: nearly all actives have a fitted effect of over 50% in size; further: potency means the concentration at half of the fitted maximal effect
# Summary of the method: (§1)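 Luminescence readout at each listed time point; HEK293, 600 cells/well, RealTime-Glo MT reagent added with cells; compounds pinned (23 nL in DMSO) after 5 h at 37 C; continuous culture at 37 C.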
# [3] = A CellTox Green Cytotoxicity Assay to monitor cytotoxicity in HEK293 cells - 24 hour (AID 1224875); further: series mostly up to about 77 µM; nearly all actives have a fitted effect of over 45% in size
# Summary of the method: (§2)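 Read-out: fluorescence of a cell-impermeant cyanine dye staining DNA of dead cells, proportional to cytotoxicity. HEK293, 600 cells/well with reagent, compound (23 nL DMSO) added after 5 h; reads at 0, 8, 16, 24, 32, 40 h.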
# [4] = A CellTox Green Cytotoxicity Assay to monitor cytotoxicity in HepG2 cells - 16 hour (AID 1224876); further: nearly all actives have a fitted effect of over 45% in size
# Summary of the method: (§3)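 HepG2, 600 cells/well premixed w/ CellTox Green; 5 h settle, 37 C/5% CO2; pintool cpd add (DMSO); 37 C, 40 h; fluorescence read at 0, 8, 16, 24, 32, 40 h.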
# [5] = qHTS RealTime-Glo MT Cell Viability Assay in HepG2 cells - 32 hour (AID 1224877); further: nearly all actives have a fitted effect of over 55% in size
# Summary of the method: (§4)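 Luminescence read-out: viable HepG2 cells reduce a prosubstrate to a NanoLuc substrate, giving a signal proportional to live cell number. Reads taken at 0, 8, 16, 24, 32 and 40 h of compound exposure at 37 C.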
# [6] = A CellTox Green Cytotoxicity Assay to monitor cytotoxicity in HepG2 cells - 24 hour (AID 1224878); further: nearly all actives have a fitted effect of over 45% in size
# Summary of the method: as §3
# [7] = A CellTox Green Cytotoxicity Assay to monitor cytotoxicity in HepG2 cells - 40 hour (AID 1224879); further: nearly all actives have a fitted effect of over 40% in size
# Summary of the method: as §3
# [8] = qHTS RealTime-Glo MT Cell Viability Assay in HEK293 cells - 0 hour (AID 1224880); further: top concentration of the series differs between compounds; nearly all actives have a fitted effect of over 45% in size
# Summary of the method: as §1
# [9] = A CellTox Green Cytotoxicity Assay to monitor cytotoxicity in HEK293 cells - 32 hour (AID 1224881); further: nearly all actives have a fitted effect of over 40% in size
# Summary of the method: as §2
# [10] = A CellTox Green Cytotoxicity Assay to monitor cytotoxicity in HepG2 cells - 0 hour (AID 1224882); further: nearly all actives have a fitted effect of over 35% in size
# Summary of the method: as §3
# [11] = A CellTox Green Cytotoxicity Assay to monitor cytotoxicity in HepG2 cells - 32 hour (AID 1224883); further: nearly all actives have a fitted effect of over 50% in size
# Summary of the method: as §3
# [12] = A CellTox Green Cytotoxicity Assay to monitor cytotoxicity in HEK293 cells - 8 hour (AID 1224884); further: nearly all actives have a fitted effect of over 35% in size
# Summary of the method: as §2
# [13] = qHTS RealTime-Glo MT Cell Viability Assay in HepG2 cells - 16 hour (AID 1224885); further: nearly all actives have a fitted effect of over 50% in size
# Summary of the method: as §4
# [14] = qHTS RealTime-Glo MT Cell Viability Assay in HEK293 cells - 24 hour (AID 1224886); further: nearly all actives have a fitted effect of over 50% in size; further: potency means the concentration at half of the fitted maximal effect
# Summary of the method: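 Nonlytic real-time viability readout: viable cells convert prosubstrate to NanoLuc substrate, giving luminescence proportional to live cell number. HEK293, 600 cells/well, compound added after 5 h, continuous culture at 37 C.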
# [15] = qHTS RealTime-Glo MT Cell Viability Assay in HEK293 cells - 8 hour (AID 1224887); further: nearly all actives have a fitted effect of over 50% in size; further: potency means the concentration at half of the fitted maximal effect
# Summary of the method: as §1
# [16] = A CellTox Green Cytotoxicity Assay to monitor cytotoxicity in HEK293 cells - 16 hour (AID 1224888); further: nearly all actives have a fitted effect of over 35% in size
# Summary of the method: as §2
# [17] = A CellTox Green Cytotoxicity Assay to monitor cytotoxicity in HepG2 cells - 8 hour (AID 1224890); further: nearly all actives have a fitted effect of over 45% in size
# Summary of the method: as §3
# [18] = qHTS assay to identify small molecule antagonists of the estrogen receptor alpha (ER-alpha) signaling pathway using the BG1 cell line in the presence of 0.1 nM 17-beta-estradiol - cell viability counter screen (AID 1259241); further: nearly all actives have a fitted effect of over 40% in size; further: potency means the concentration at half of the fitted maximal effect
# Summary of the method: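 Measures cytotoxicity alongside the ER-alpha antagonist readout: VM7Luc4E2 cells, charcoal-stripped serum, 0.1 nM 17beta-estradiol final, 22 hr compound incubation at 37C, CellTiter-Fluor fluorescence.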
# [19] = qHTS assay to identify small molecule antagonists of the androgen receptor (AR) signaling pathway using the MDA cell line in the presence of 0.5 nM R1881 - cell viability counter screen (AID 1259242); further: nearly all actives have a fitted effect of over 45% in size; further: potency means the concentration at half of the fitted maximal effect
# Summary of the method: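 Live-cell protease fluorescence, CellTiter-Fluor, 30 min at 37C. Cells: MDA-kb2, 3,000/well, preincubated 5 hr. Compounds plus 0.5 nM R1881 final, 16 hr, 37C, 0% CO2.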
# [20] = qHTS RealTime-Glo MT Cell Viability Assay in HepG2 cells - 0 hour (AID 1224889); further: nearly all actives have a fitted effect of over 50% in size
# Summary of the method: as §4
structure (smiles),measurement,setting,value
Cc1nc2n(c(=O)c1CCN1CCC(c3noc4cc(F)ccc34)CC1)CCCC2,Potency,[1],inactive
same,Potency,[2],3.01 µM (active)
same,Potency,[3],inactive
same,Potency,[4],inactive
same,Potency,[5],inactive
same,Potency,[6],inactive
same,Potency,[7],inactive
same,Potency,[8],inactive
same,Potency,[9],inactive
same,Potency,[10],inactive
same,Potency,[11],inactive
same,Potency,[12],inactive
same,Potency,[13],inactive
same,Potency,[14],3.38 µM (active)
same,Potency,[15],3.01 µM (active)
same,Potency,[16],inactive
same,Potency,[17],inactive
same,Potency,[18],inactive
same,Potency,[19],inactive
Cc1cc(-n2nc3ccc(Cl)cc3n2)c(O)c(C(C)(C)C)c1,Potency,[1],inactive
same,max response,[2],-5.47%
same,Potency,[3],inactive
same,Potency,[4],inactive
same,Potency,[5],inactive
same,Potency,[6],inactive
same,Potency,[7],inactive
same,Potency,[8],inactive
same,Potency,[9],inactive
same,Potency,[10],inactive
same,Potency,[11],inactive
same,Potency,[13],inactive
same,Potency,[14],inactive
same,Potency,[15],inactive
same,Potency,[16],inactive
same,Potency,[20],inactive
same,Potency,[17],inactive
same,Potency,[18],inactive
same,Potency,[19],inactive
Cc1ccc(N/N=c2\c(=O)cc/c(=N\Nc3ccc(S(=O)(=O)O)cc3)c2=O)c(C)c1,Potency,[1],inactive
same,max response,[2],1.45%
same,Potency,[3],inactive
same,Potency,[4],inactive
same,Potency,[5],inactive
same,Potency,[6],inactive
same,Potency,[7],inactive
same,Potency,[8],inactive
same,Potency,[9],inactive
same,Potency,[10],inactive
same,Potency,[11],inactive
same,Potency,[12],inactive
same,Potency,[13],inactive
same,Potency,[14],inactive
same,Potency,[15],inactive
same,Potency,[16],inactive
same,Potency,[18],27.3 µM (active)
same,Potency,[19],48.6 µM (active)
Clc1sc(Cl)c(Cl)c1Cl,Potency,[1],inactive
same,max response,[2],7.4%
same,Potency,[3],inactive
same,Potency,[4],inactive
same,Potency,[5],inactive
same,Potency,[6],inactive
same,Potency,[7],inactive
same,Potency,[8],inactive
same,Potency,[9],inactive
same,Potency,[10],inactive
same,Potency,[11],inactive
same,Potency,[12],inactive
same,Potency,[13],inactive
same,Potency,[15],inactive
same,Potency,[16],inactive
same,Potency,[20],inactive
same,Potency,[17],inactive
same,Potency,[18],inactive
same,Potency,[19],inactive
O[C@@H]([C@H](O)[C@H](O)CBr)[C@H](O)CBr,Potency,[1],inactive
same,max response,[2],2.46%
same,Potency,[3],inactive
same,Potency,[4],inactive
same,Potency,[5],inactive
same,Potency,[6],inactive
same,Potency,[7],inactive
same,Potency,[8],inactive
same,Potency,[9],inactive
same,Potency,[10],inactive
same,Potency,[11],inactive
same,Potency,[12],inactive
same,Potency,[13],inactive
same,Potency,[14],inactive
same,Potency,[15],inactive
same,Potency,[16],inactive
same,Potency,[20],inactive
same,Potency,[17],inactive
same,Potency,[18],inactive
same,Potency,[19],inactive
O=C(O)c1ccc2cc(C(=O)O)ccc2c1,Potency,[1],inactive
same,max response,[2],7.36%
same,Potency,[3],inactive
same,Potency,[4],inactive
same,Potency,[5],inactive
same,Potency,[6],inactive
same,Potency,[7],inactive
same,Potency,[8],inactive
same,Potency,[9],inactive
same,Potency,[10],inactive
same,Potency,[11],inactive
same,Potency,[12],inactive
same,Potency,[13],inactive
same,Potency,[14],inactive
same,Potency,[15],inactive
same,Potency,[16],inactive
same,Potency,[20],inactive
same,Potency,[17],inactive
same,Potency,[18],inactive
same,Potency,[19],inactive

# From PubChem BioAssay (Tox21)
